# The list is not random: actives were taken first. Their share in the collection is about 1.8%.
# MLL AF4-AF9 inh = inhibitors of human MLL-AF4/AF9 interaction. AlphaScreen, biotin-AF4 peptide binding to FLAG-AF9. inhibition, % at 10 µM. 350,000 tested, 0.47% active. AID 651704;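 active = every replicate reaching a set inhibition limit, whatever the replicate mean, cut at about 25% in these data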;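 note: 0% = plate neutral control median and 100% = total signal loss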
# Target sequence (P42568 whole entry, looked up): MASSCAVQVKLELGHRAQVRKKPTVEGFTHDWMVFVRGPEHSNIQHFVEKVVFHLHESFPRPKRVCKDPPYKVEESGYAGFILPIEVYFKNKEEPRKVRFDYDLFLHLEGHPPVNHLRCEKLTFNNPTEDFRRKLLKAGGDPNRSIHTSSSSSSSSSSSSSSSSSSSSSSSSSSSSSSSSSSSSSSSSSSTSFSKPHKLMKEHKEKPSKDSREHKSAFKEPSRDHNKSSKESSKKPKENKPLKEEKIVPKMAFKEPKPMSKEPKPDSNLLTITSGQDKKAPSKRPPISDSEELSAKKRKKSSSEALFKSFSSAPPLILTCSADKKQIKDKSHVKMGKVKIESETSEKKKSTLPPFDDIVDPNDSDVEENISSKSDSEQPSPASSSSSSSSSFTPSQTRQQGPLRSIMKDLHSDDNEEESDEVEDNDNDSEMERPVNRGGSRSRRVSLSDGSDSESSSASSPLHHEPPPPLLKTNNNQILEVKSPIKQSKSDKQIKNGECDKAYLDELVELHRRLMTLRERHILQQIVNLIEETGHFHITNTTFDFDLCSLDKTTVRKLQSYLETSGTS
# DENV2 CPE rescue = protects cells from dengue virus 2 cytopathic effect; DENV2-infected cells, cytopathic effect rescue, plate reader; 350,000 tested, 1.7% active; CPE inhibition, % at 9.99 µM; in the data active = CPE inhibition above about 20%, passing the limit was not always enough; tested in BHK-21 cells;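 note: 0% = median of neutral control wells and 100% = median of positive control wells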
# PDI inh = PDI (human) enzyme inhibition. PDI insulin aggregation turbidity, A650, 90 min. P07237. inhibition, % at 10 µM. 350,000 tested, 0.052% active;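 active = mean inhibition across replicates of 30% or more, whatever share of single replicates reach that level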
# ERp5 block = ERp5 (human) disulfide isomerase inhibition | ERp5 insulin aggregation, absorbance 650 nm, 90 min | inhibition, % at 9.99 µM | 350,000 tested, 0.05% active;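 active = mean replicate inhibition above about 25%, with every replicate also reaching it, limit read from the data, passing the limit was not always enough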
# ERAP1 inh = inhibitors of human ERAP1 aminopeptidase. Q9NZ08. recombinant ERAP1, Leu-AMC fluorescence, 60 min. inhibition, % at 10.7 µM. 340,000 tested, 0.15% active. AID 652197;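 active = mean replicate inhibition of at least 30%, or all replicates individually reaching that 30% level; inactive = mean below 30% and not every replicate reaching it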;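 note: 0% = neutral control wells and 100% = L-leucinethiol positive control wells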
# Starred values were filed as active, the others as inactive; x = no result given; ! = a repeat was not active.
SMILES,MLL AF4-AF9 inh,DENV2 CPE rescue,PDI inh,ERp5 block,ERAP1 inh
CC(C)COc1ccc(-c2nn(-c3ccccc3)cc2CO)cc1,-3,-4,-4,-3,-3
O=C(C1CCCCC1)N1CC2(C1)[C@@H](c1ccccc1)[C@@H](CO)N2Cc1ccccc1F,-14,32*,x,-3,-6
Cc1ccc2oc(C(=O)N(Cc3ccncc3)CC3CCCO3)c(C)c2c1 (configuration not stated),0,47*,4,3,0
C[C@@H](NC(=O)C[C@H]1C=C[C@@H](NC(=O)c2cccnc2)[C@@H](CO)O1)c1ccccc1,-22,-1,x,-4,6
CN1C(=O)c2cc(NC(=O)c3ccc(F)cc3)ccc2OC[C@H]2O[C@H](CC(=O)O)CC[C@H]21,-2,35*,x,2,1
C[C@H](O)C#Cc1ccc2c(c1)O[C@H](CN(C)C(=O)CN(C)C)[C@H](C)CN([C@H](C)CO)S2(=O)=O,-3,42*,x,6,-2
O=C(Nc1ccccc1C(=O)NCc1cccnc1)c1ccccc1Cl,1,64*,-9,-3,0
CCOCCCn1c(=N)c(S(=O)(=O)c2ccccc2)cc2c(=O)n3cc(C)ccc3nc21,26*,-6,7,3,-6
COc1ccc(C(CC(=O)N2CCCCC2)c2c(OC)cc(OC)c3c(-c4ccccc4)cc(=O)oc23)cc1 (configuration not stated),3,71*,2,3,-4
COc1ccc(S(=O)(=O)N(C)C[C@@H]2OCCCC[C@@H](C)Oc3ccc(NC(=O)Nc4ccc(C(F)(F)F)cc4)cc3C(=O)N([C@H](C)CO)C[C@H]2C)cc1,-17,22*,x,7,0
COCC#Cc1ccc2c(c1)O[C@@H](CN(C)C(=O)C1CC1)[C@H](C)CN([C@H](C)CO)S2(=O)=O,-1,-4,x,-2,0
CC(C)C(=O)Nc1ccc2c(c1)C(=O)N(C)[C@H]1CC[C@@H](CC(=O)NCc3ccccc3)O[C@@H]1CO2,-13,32*,x,1,0
O=C1CC(c2ccc(O)c(O)c2)Oc2cc(O)cc(O)c21 (configuration not stated),1,-4,x,-1,3
C[C@@H]1CN([C@H](C)CO)C(=O)c2cccc(NC(=O)Nc3ccc(C(F)(F)F)cc3)c2O[C@@H]1CN(C)C(=O)Nc1ccc(F)cc1,-7,6,x,0,-7
O=C(c1ccc(F)cc1)N1CC(=O)N2[C@H](CO)[C@H](c3ccc(-c4ccccc4)cc3)[C@H]2C1,-2,24*,x,1,-1
COc1ccc2nc3n(c(=O)c2c1)-c1ccccc1C(=O)NC3Cc1ccccc1 (configuration not stated),4,89*,x,-3,-2
CN(C(=O)CSc1nnc(-c2ccncc2)n1-c1ccccc1)C1CCS(=O)(=O)C1 (configuration not stated),-9,6,15,-4,2
C[C@@H]1CCCCO[C@@H](CN(C)Cc2ccc(C(F)(F)F)cc2)[C@H](C)CN([C@H](C)CO)C(=O)c2cc(NC(=O)Cc3ccccc3)ccc2O1,1,40*,x,-2,-6
CN(C)c1ccc(C(CNC(=O)COc2ccc(Cl)cc2)N2CCCC2)cc1 (configuration not stated),26*,-2,6,6,3
CC=Cc1ccc2n(c1=O)C[C@@H]1[C@@H](CO)[C@H](C(=O)NCC(F)(F)F)N(CC)[C@H]21 (mixture of isomers),1,-3,x,-2,2
CCCC#Cc1cnc2c(c1)C(=O)N([C@@H](C)CO)C[C@@H](C)[C@@H](CN(C)C(=O)NC1CCCC1)O2,-2,3,x,7,1
O=C(O)C[C@@H]1C=C[C@@H](NC(=O)CCN2CCCCC2)[C@H](CO)O1,-1,4,x,0,4
CCCN(C)C[C@H]1Oc2cc(C#Cc3ccccn3)ccc2S(=O)(=O)N([C@H](C)CO)C[C@H]1C,2,2,x,-5,1
C[C@@H]1CN([C@@H](C)CO)C(=O)c2cc(NC(=O)Nc3ccc(C(F)(F)F)cc3)ccc2O[C@@H]1CN(C)S(=O)(=O)c1ccc(F)cc1,3,0,x,-15,-3
Cc1noc(C)c1NC(=O)N(C)C[C@H]1Oc2ccc(NC(=O)Cc3ccccc3)cc2CC(=O)N([C@@H](C)CO)C[C@@H]1C,-2,-3,x,-4,10
SMILES,MLL AF4-AF9 inh,DENV2 CPE rescue,PDI inh,ERp5 block,ERAP1 inh
CCC(=O)N1[C@H](CO)[C@@H](c2ccc(-c3cccc(OC)c3)cc2)C12CN(C(C)=O)C2,-2,5,x,-3,0
CCCC#Cc1cnc2c(c1)C(=O)N([C@@H](C)CO)C[C@H](C)[C@H](CN(C)C(=O)c1ccc3c(c1)OCO3)O2,-3,-3,x,-8,0
O=C(c1ccccc1)N1CC[C@@H]2[C@H]1c1cc(C#Cc3cccc(F)c3)ccc1N[C@@H]2CO,x,43*,x,x,x
COc1ccc(CNC(=O)CCNC(=O)c2ccco2)cc1OC,0,39*,-12,13,0
O=C(C[C@H]1CC[C@@H]2[C@H](COC[C@H](O)CN2CC2CCCCC2)O1)NCC1CC1,-3,29*,x,4,0
COc1ccc(C(=O)N2CCN(C3CCCCC3)CC2)cc1OC,-26,31*,0,1,-2
CCCNC(=O)N1C[C@@H](O)COC[C@H]2O[C@@H](CC(=O)NCc3ccncn3)CC[C@@H]21,-3,2,x,1,1
CC(C)OC(=O)N(C)C[C@@H]1OCc2cn(nn2)CCCC(=O)N([C@H](C)CO)C[C@@H]1C,1,84*,x,2,-3
CC=Cc1ccc2n(c1=O)C[C@H]1[C@H](CO)[C@@H](C(=O)Nc3nccs3)N(C(=O)CC)[C@@H]21 (mixture of isomers),-2,58*,x,2,0
Cc1cc(C)cc(OCC(=O)OC/C(O)=C(\C#N)c2nc3ccccc3[nH]2)c1,x,x,0,x,x
COc1ccc(S(=O)(=O)Nc2ccc3c(c2)C(=O)N([C@H](C)CO)C[C@H](C)[C@H](CN(C)Cc2ccc(Cl)c(Cl)c2)OCCCC[C@@H](C)O3)cc1,x,42*,x,x,x
OCC[C@H]1C[C@@H](O)[C@H](O)[C@@]2(CCCO2)O1,2,59*,1,8,0
CN1CCN(C(=O)C[C@H]2CC[C@@H]3[C@@H](COc4ccc(NC(=O)C5CCC5)cc4C(=O)N3C)O2)CC1,-2,24*,x,3,-1
C[C@@H]1CN([C@@H](C)CO)C(=O)c2cccc(NS(=O)(=O)c3cn(C)cn3)c2O[C@@H]1CN(C)Cc1ccc(C(F)(F)F)cc1,0,22*,x,-3,-2
CCN(C)C1CN(Cc2cn(Cc3ccccc3)nn2)S(=O)(=O)C1 (configuration not stated),-2,21*,x,-8,0
CO[C@@H]1CN(C)C(=O)c2cc(NC(=O)C3CC3)ccc2OC[C@H](C)N(Cc2nccs2)C[C@@H]1C,0,-2,x,5,0
CC=Cc1ccc2n(c1=O)C[C@H]1[C@H](CO)[C@@H](C(=O)NCCC)N(Cc3cccnc3)[C@@H]21 (mixture of isomers),0,-4,x,1,-2

# Screens deposited in PubChem by Broad Institute.
